Test results: PubChem BioAssay AID1347142 (National Center for Advancing Translational Sciences (NCATS), 2019)
Inconclusive results are not listed. Calls of active or inactive are those of the source. Calls follow the shape of the dose curve; as a rule, active = well fitted inhibition curve with a large enough effect; inconclusive = small, poorly fitted or top-dose-only effect; inactive = no such curve, though single readings can be large or run the other way.

biological target: N-terminal Xaa-Pro-Lys N-methyltransferase 1 (Homo sapiens) (UniProt Q9BV86); experiment: qHTS Assay for Inhibitors of N-terminal methyltransferase 1 (NTMT1): ThioGlo3 Assay Confirmatory Screen, Round 1.; conditions: NTMT1 SAHH-coupled ThioGlo3 fluorescence, 30 min; series mostly up to 56.8 µM; activity change, negative = inhibition: at the top concentration
How it was run: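 Human NTMT1 at 125 nM was preincubated 1 min at room temperature with compounds at various concentrations or 1 uM RCC1-6 control. Substrate mix (100 uM SAM, 10 uM SAHH, 15 uM ThioGlo3) was added, and fluorescence (Ex 340/Em 450 nm) was read at start and after 30 min, normalized to background.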
Also: nearly all actives have a fitted effect of over 80% in size.
For activity change, negative = inhibition in this document: 0% is about no effect.
Potency is read from the fitted curve at half-maximal effect.

Sequence of N-terminal Xaa-Pro-Lys N-methyltransferase 1 (Homo sapiens) (Q9BV86 whole entry, looked up): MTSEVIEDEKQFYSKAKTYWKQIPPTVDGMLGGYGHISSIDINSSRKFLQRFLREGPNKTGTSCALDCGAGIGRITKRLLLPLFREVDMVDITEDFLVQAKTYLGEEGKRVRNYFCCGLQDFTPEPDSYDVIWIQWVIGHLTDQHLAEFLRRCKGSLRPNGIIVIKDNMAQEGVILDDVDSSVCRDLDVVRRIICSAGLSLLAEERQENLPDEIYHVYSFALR

Row | Compound | Potency | activity change, negative = inhibition
1 | COc1cc2nc(N3CCN(C)CC3)nc(NC3CCCC3)c2cc1OC | 24.1 µM (active) | –
2 | COCCCCOc1cc2nc(N3CCCN(C)CC3)nc(NC3CCN(C)CC3)c2cc1OC | 24.1 µM (active) | –
3 | COc1cc2c(NC3CCN(C)CC3)nc(N3CCCN(C)CC3)nc2cc1OCCCN1CCOCC1 | 24.1 µM (active) | –
4 | OC[C@H]1O[C@@H](n2cnc3c(N[C@H]4C[C@H]5CC[C@@H]4C5)ncnc32)[C@H](O)[C@@H]1O | – | -20.2% (inactive)
5 | C[S+](CC[C@H](N)C(=O)O)C[C@H]1O[C@@H](n2cnc3c(N)ncnc32)[C@H](O)[C@@H]1O (stereo partly specified) | inactive | –
6 | CNC(=O)[C@H]1O[C@H](n2cnc3c(NCc4cccc(I)c4)nc(Cl)nc32)[C@@H](O)[C@@H]1O | – | 12.8% (inactive)
7 | COc1cc2c(NC3CCN(C)CC3)nc(N3CCCCC3)nc2cc1OCCCN(C)C | – | 1400% (inactive)
8 | Nc1ncnc2c1ncn2[C@@H]1O[C@H](CO)C[C@@H]1O | – | 14% (inactive)
9 | COc1cc2nc(N3CCCN(C)CC3)nc(NC3CCN(C)C3)c2cc1OC (stereo unspecified) | 24.1 µM (active) | –
10 | COc1cc2nc(N3CCN(C)CC3)nc(N3CCOCC3)c2cc1OC | 21.5 µM (active) | –
11 | COc1cc2c(NC3CCN(C)CC3)nc(N3CCCN(C)CC3)nc2cc1OCCCN1CCCC1 | 27.1 µM (active) | –
12 | NCCNC(=O)Cc1ccc(NC(=O)Cc2ccc(Nc3ncnc4c3ncn4[C@@H]3O[C@H](CO)[C@@H](O)[C@H]3O)cc2)cc1 | – | -1.16% (inactive)
13 | CCCC(=O)Nc1ncnc2c1ncn2[C@@H]1O[C@@H]2COP(=O)(O)O[C@H]2[C@H]1OC(=O)CCC | – | 16.8% (inactive)
14 | Nc1ncnc2c1nc(Br)n2C1CC(O)C(CO)O1 (stereo unspecified) | – | 6.52% (inactive)
15 | O=c1[nH]cnc2c1ncn2C1O[C@H](CO)[C@@H](O)[C@H]1O (stereo partly specified) | – | 19.8% (inactive)
16 | COC1C(CO)OC(n2cnc3c(=O)[nH]cnc32)C1O (stereo unspecified) | – | -19% (inactive)
17 | OC[C@H]1O[C@@H](n2cnc3c(Nc4ccccc4)ncnc32)[C@H](O)[C@@H]1O | – | 3.01% (inactive)
18 | COC(=O)c1ccc2c(c1)nc(NC(=O)c1ccccc1)n2CCCc1ccccc1 | – | 380% (inactive)
19 | CNC(=O)c1cnn(-c2nc(N)c3ncn([C@@H]4O[C@H](CO)[C@@H](O)[C@H]4O)c3n2)c1 | – | -22.6% (inactive)
20 | COc1cc2nc(N3CCCN(C)CC3)nc(NC(C)C)c2cc1OC | 24.1 µM (active) | –
21 | Nc1nc(=S)c2ncn([C@H]3O[C@@H](CO)[C@@H](O)[C@@H]3O)c2[nH]1 | 13 µM (active) | –
